Results: PubChem BioAssay (NCI)
The panel holds about 83,000 compounds, 20% with a hit somewhere; the sample as a whole holds those more often.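 Plates (96-well) were seeded with cells, treated with compound at one concentration, and incubated for 48 hours before percent growth was determined.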 Activity calls are given as the source filed them. How the source made its calls: active means growth percent below 10; inactive means the rest.

system: HL-60(TB) leukemia; assay: NCI-60 one-dose screen, 48 h (100 = growth as untreated, 0 = no growth, -100 = all killed); conditions: 10 µM unless noted

| Compound | growth |
| --- | --- |
| COc1ccc2cc(/C=C3\N=C(c4cc(OC)c(OC)c(OC)c4)OC3=O)c(OC)nc2c1 | 95.3% (inactive) |
| COc1cc(C(=O)NC(=S)NCc2ccncc2)cc(OC)c1OC | 89.7% (inactive) |
| Cc1ccc2nc(C[n+]3ccc4ccccc4c3)ccc2c1 | 26.1% (inactive) |
| COc1cc2ccccc2cc1C(=O)NC(=S)Nc1ccc(-c2nc3ccccc3[nH]2)cc1 | 106% (inactive) |
| O=[N+]([O-])c1ccc(-c2nc(N3CCOCC3)c3c4c(sc3n2)CCCC4)cc1 | 92.2% (inactive) |
| CC(C)(C)c1ccc(O)c(-c2ccccc2)c1 | 0.4% (active) |
